The nature of test [1]: qHTS assay to identify small molecule agonists of the vitamin D receptor (VDR) signaling pathway - cell viability counter screen (AID 743224). Also: nearly all actives have a fitted effect of over 50% in size. Also: potency is read from the fitted curve at half-maximal effect. The method, boiled down: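 VDR-bla cells were preincubated 4 h at 37C/5% CO2, then exposed to compounds for 16 h. After the 2 h room-temperature bla FRET read, CellTiter-Glo was added to the same wells and luminescence read after 30 min.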

The nature of test [2]: qHTS assay to identify small molecule antagonists of the vitamin D receptor (VDR) signaling pathway - cell viability counter screen (AID 743225). Also: nearly all actives have a fitted effect of over 50% in size. Also: potency is read from the fitted curve at half-maximal effect. The method, boiled down:
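Compounds were pinned onto VDR-bla HEK 293T cells together with 1-alpha,25-dihydroxyvitamin D3 at 3 nM final. After 16 h at 37C and 5% CO2 plus the reporter readout, cell viability was measured by CellTiter-Glo luminescence (30 min, room temperature).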
A general note: qHTS replaces the single test concentration by a dilution series.

Test [3] in a line: qHTS assay to identify small molecule agonists of the NFkB signaling pathway - cell viability counter screen (AID 1159515; calls by dose curve; also: nearly all actives have a fitted effect of over 55% in size; also: potency is read from the fitted curve at half-maximal effect). The method, boiled down: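 NFkB-bla ME-180 cells, 2,000/well, were plated overnight at 37 C, 5% CO2, then exposed to compounds in DMSO for 5 hr. After the bla FRET read, CellTiter-Glo was added to the same wells; luminescence was read after 30 min at room temperature.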

A short description of test [4]: qHTS assay to identify small molecule agonists of the endoplasmic reticulum stress response signaling pathway - cell viability counter screen (AID 1159517; calls by dose curve; also: nearly all actives have a fitted effect of over 50% in size; also: potency is read from the fitted curve at half-maximal effect). The method, boiled down: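 Cells, HeLa ESRE-bla; density, 1,500/well; dosing, 5 hr at 37 C, 5% CO2; readout, CellTiter-Glo luminescence after 30 min RT.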
A short description of test [5]: qHTS assay to identify small molecule antagonists of the retinoid-related orphan receptor gamma (ROR-gamma) signaling pathway - cell viability counter screen (AID 1159520). Also: nearly all actives have a fitted effect of over 50% in size. Also: potency is read from the fitted curve at half-maximal effect. The method, boiled down:
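Cytotoxicity was read from cellular ATP (CellTiter-Glo luminescence) after 16 hr at 37 C with 1 uM doxycycline induction. The inducer was added 2 hr after compound transfer to Tet-on ROR gamma CHO cells.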

A short description of test [6]: qHTS assay to identify small molecule agonists of the AP-1 signaling pathway - cell viability counter screen (AID 1159525; calls by dose curve; also: nearly all actives have a fitted effect of over 55% in size; also: potency is read from the fitted curve at half-maximal effect). In outline:
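Luminescent ATP readout (Cell Titer Glo, 30 min RT), normalised to DMSO and tetra n-octyl ammonium bromide controls. Cells were ME-180 AP-1-bla in 0.5% dialyzed FBS Opti-MEM, with a 5 h, 37 °C compound exposure.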

A short description of test [7]: qHTS assay to identify small molecule agonists of the AP-1 signaling pathway (AID 1159526; calls by dose curve).
Test [8] addresses Retinoic acid receptor RXR-alpha (Homo sapiens) (UniProt P19793). Put plainly: qHTS assay to identify small molecule agonists of the RXR signaling pathway (AID 1159527; calls by dose curve; also: nearly all actives have a fitted effect of over 35% in size). In outline: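 Using 9-cis retinoic acid as the reference agonist, chemicals were tested in HEK 293T cells […] for 16 hr; substrate loading lasted 2 hr at room temperature.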

The nature of test [9]: qHTS assay to identify small molecule agonists of the RXR signaling pathway - cell viability counter screen (AID 1159529). Also: nearly all actives have a fitted effect of over 50% in size. Also: potency is read from the fitted curve at half-maximal effect. The method, boiled down: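 Compounds dissolved in DMSO were pinned onto HEK 293T cells carrying a beta-lactamase reporter under RXR-alpha control and incubated 16 hr. Cytotoxicity was then quantified by CellTiter-Glo luminescence.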
The nature of test [10]: qHTS assay to identify small molecule antagonists of the retinoid acid receptor (RAR) signaling pathway - cell viability counter screen (AID 1159551). Also: nearly all actives have a fitted effect of over 35% in size. The method, boiled down:
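C3RL4 cells were seeded overnight at 37 C, then treated with compounds plus 1 uM (final) retinol for 6 h at 37 C. Viability was read as ATP by CellTiter-Glo luminescence after 30 min at room temperature.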

The nature of test [11]: qHTS assay to identify small molecule antagonists of the retinoic acid receptor (RAR) signaling pathway (AID 1159552; also: nearly all actives have a fitted effect of over 50% in size; also: potency is read from the fitted curve at half-maximal effect). In outline:
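Test chemicals and DMSO controls were pin-transferred onto C3RL4 cells a day after seeding; retinol (1 uM final) followed at once. Luminescent reporter output was quantified after 6 hr of co-incubation and 30 min with detection reagent.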

A short description of test [12]: qHTS assay to identify small molecule agonists of the retinoic acid receptor (RAR) signaling pathway (AID 1159553). The method, boiled down: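 C3RL4 cells carrying a RARE luciferase reporter were plated overnight at 37 C, then exposed to compounds in DMSO for 6 hr at 37 C and 5% CO2. Luminescence was read 30 min after luciferase reagent addition at room temperature.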

Test [13] is described as follows: qHTS assay to identify small molecule antagonists of the estrogen related receptor (ERR) signaling pathway from Tox21 library - cell viability counter screen (AID 1224834). Also: nearly all actives have a fitted effect of over 30% in size. Also: potency is read from the fitted curve at half-maximal effect. The method, boiled down: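 ERR reporter cells were plated 6 h before compound addition, then exposed to test compounds in DMSO for 17.5 h at 37 C. Viability was read as CellTiter-Fluor fluorescence after a 30-minute incubation at 37 C.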

In test [14] the target is Luciferin 4-monooxygenase (Photinus pyralis) (UniProt P08659). Put plainly: qHTS assay to identify small molecule inhibitors of firefly luciferase (AID 1224835). Also: nearly all actives have a fitted effect of over 25% in size. Also: potency is read from the fitted curve at half-maximal effect. The method, boiled down: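 Inhibition of purified Photinus luciferase is measured by luminescence. Substrate levels (D-luciferin, ATP) sit at their KM values. Each compound is tested in a concentration series.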
Sequence of Luciferin 4-monooxygenase (Photinus pyralis) (P08659 whole entry, looked up): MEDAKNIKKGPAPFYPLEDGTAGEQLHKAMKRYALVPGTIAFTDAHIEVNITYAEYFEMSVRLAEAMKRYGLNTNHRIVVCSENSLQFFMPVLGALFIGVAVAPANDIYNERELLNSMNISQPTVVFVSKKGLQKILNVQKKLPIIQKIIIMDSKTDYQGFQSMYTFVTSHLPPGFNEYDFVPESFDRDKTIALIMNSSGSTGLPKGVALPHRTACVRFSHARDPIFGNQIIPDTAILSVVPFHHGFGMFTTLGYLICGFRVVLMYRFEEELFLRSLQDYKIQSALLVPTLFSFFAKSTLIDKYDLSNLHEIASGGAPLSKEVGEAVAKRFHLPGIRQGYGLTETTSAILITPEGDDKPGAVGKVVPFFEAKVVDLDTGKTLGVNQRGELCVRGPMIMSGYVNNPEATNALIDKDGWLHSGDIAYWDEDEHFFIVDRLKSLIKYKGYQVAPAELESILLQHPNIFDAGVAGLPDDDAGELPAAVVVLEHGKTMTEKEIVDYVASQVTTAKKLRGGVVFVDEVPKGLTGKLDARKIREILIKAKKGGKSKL

Test [15] concerns the target Nuclear receptor ROR-gamma (Homo sapiens) (UniProt P51449). The test is described as follows: qHTS assay to identify small molecule antagonists of the retinoid-related orphan receptor gamma (ROR-gamma) signaling pathway (AID 1159521; also: nearly all actives have a fitted effect of over 50% in size; also: potency is read from the fitted curve at half-maximal effect). In outline:
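Test compounds were applied to Tet-on RORγ CHO cells 2 h ahead of doxycycline hyclate (1 uM final). Luciferase reporter activity was quantified by luminescence after 16 h at 37 C and 5% CO2.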

Test [16] in a line: qHTS assay to identify small molecule agonists of the estrogen related receptor (ERR) signaling pathway (AID 1224820). In outline: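 Quantitative HTS of the LOPAC library used NTP ERR reporter cells treated 18 h at 37 C. Signal is luminescence after One-Glo addition and a 30 min room-temperature incubation.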
The nature of test [17]: qHTS assay to identify small molecule antagonists of the estrogen related receptor signaling pathway with the pleiotropic PPARgamma coactivator (PGC) cell viability counter screen (AID 1224822; also: potency is read from the fitted curve at half-maximal effect). In outline: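 PGC/ERR cells were seeded at 2,000 cells/well, rested 6 h at 37 C/5% CO2, then given compounds in DMSO by pin tool and incubated 17.5 h at 37 C. Viability came from CellTiter-Fluor fluorescence after 30 min.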

Test [18] is described as follows: qHTS assay to identify small molecule agonists of the estrogen related receptor signaling pathway with the pleiotropic PPARgamma coactivator (PGC) (AID 1224823). The method, boiled down: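 Cell-based luciferase assay in the NTP-supplied PGC/ERR line, 2,000 cells/well; 18 h compound exposure at 37 C, luminescence after One-Glo.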
A short description of test [19]: qHTS assay to identify small molecule antagonists of the estrogen related receptor (ERR) signaling pathway (AID 1224819). The method, boiled down: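 ERR reporter cells were plated at 2,000 cells/well and left 6 h at 37 C/5% CO2 before pin-tool transfer of compounds in DMSO. After 18 h at 37 C, One-Glo was added and luminescence was read 30 min later at room temperature.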

Results filed as inconclusive are left out. Calls of active or inactive are those of the source. Unless noted, calls follow the shape of the dose curve; as a rule, active = well fitted curve in the direction sought with a large enough effect in the repeat runs; inconclusive = weak or mixed curves; inactive = no such curve, though single readings can be large; an effect the other way counts as inactive or inconclusive.

Sequence of Retinoic acid receptor RXR-alpha (Homo sapiens) (P19793 whole entry, looked up): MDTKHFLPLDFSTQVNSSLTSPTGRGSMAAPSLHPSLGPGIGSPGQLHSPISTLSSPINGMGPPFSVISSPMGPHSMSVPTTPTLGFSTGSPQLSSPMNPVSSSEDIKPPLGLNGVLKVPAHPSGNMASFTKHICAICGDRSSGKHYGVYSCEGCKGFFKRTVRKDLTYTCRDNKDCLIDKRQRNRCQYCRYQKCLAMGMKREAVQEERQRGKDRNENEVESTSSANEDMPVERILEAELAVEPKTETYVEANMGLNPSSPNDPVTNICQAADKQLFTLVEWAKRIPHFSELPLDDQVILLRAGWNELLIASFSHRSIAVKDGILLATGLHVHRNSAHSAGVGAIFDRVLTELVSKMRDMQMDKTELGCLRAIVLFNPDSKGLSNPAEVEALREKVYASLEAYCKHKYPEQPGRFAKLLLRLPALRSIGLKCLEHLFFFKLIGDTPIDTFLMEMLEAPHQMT

As to `CC(C)(C)c1ccc(C(=O)O)cc1`, the Potency result in test [1], in [2], in test [3], in test [4], in [5] and in test [6] was “inactive” throughout. Further, the Potency result in test [7], in [8], in [9], in test [10], in [11] and in [12] was “inactive” throughout. The Potency entry in [13] was “inactive”. Further, the Potency in test [14] was 35.6 µM (active).
On to `N=C1N=C(N)c2cc3ccccc3cc21`, for which the Potency in test [1] is 49 µM (active); in [3], 49 µM (active); in test [4], 8.71 µM (active); in test [5] it was 30.6 µM (active); in [15], 30.6 µM (active); in [6] it was 49 µM (active). Besides, the Potency was 49 µM (active) in test [9], 43.3 µM (active) in [11], 20.9 µM (active) in [17] and 27.3 µM (active) in [13]. For the same compound, the outcome in test [16] and in test [18] was inactive. Moreover, the Potency result in test [14] was “inactive”.
Take `O=C(OCC1CO1)C1CCCCC1C(=O)OCC1CO1` (centres undefined): the Potency entry in test [1], in test [2], in test [3], in test [4], in test [5] and in test [15] was “inactive” in each case. Moreover, the Potency entry in test [7], in test [9] and in test [14] was “inactive” each time.
Regarding `CC(C)(C)C(=O)OCOC(=O)C1N2C(=O)CC2S(=O)(=O)C1(C)C` (centres undefined), the Potency result in [1], in test [2], in [3], in test [4], in [5] and in test [15] was “inactive” throughout. For the same compound, the Potency entry in test [6], in [9], in test [11], in test [12], in [13] and in test [14] was “inactive” each time.
For `O=C(c1ccc(F)cc1)C1CCN(CCn2c(=O)[nH]c3ccccc3c2=O)CC1`, the Potency result in [3], in test [4], in test [5], in test [6], in [7] and in test [9] was “inactive” each time. Further, the Potency result in test [10], in test [11], in [12], in test [19] and in test [17] was “inactive” throughout. Also, the outcome in test [16] and in test [18] was inactive.
On to `CCOc1ccc2nc3cc(N)ccc3c(N)c2c1`, for which the Potency result in test [1], in [2], in [3], in test [4], in test [5] and in test [15] was “inactive” each time. The Potency entry in [6] and in test [12] was “inactive” in each case.
For the compound `CCCCCCCCCCCCCC[P+](CCCC)(CCCC)CCCC` (tested in a mixture with another compound), the Potency result in test [1], in [2] and in test [14] was “inactive” in each case. The Potency in [3] was 22 µM (active); in test [4], 22 µM (active); in [5] it was 15.4 µM (active); in test [15] it was 4.89 µM (active); in test [6], 12.4 µM (active); in [13] it was 24.5 µM (active).
For `CCCCCCCCCCCCCCCCCC[N+](C)(C)C`, the Potency is 3.9 µM (active) in [2]; 55.1 µM (active) in test [3]; 49.1 µM (active) in test [4]; 54.6 µM (active) in [5]; 6.13 µM (active) in test [15]; 49.1 µM (active) in [6]. Besides, the Potency in test [9] was 24.6 µM (active); in test [11], 54.6 µM (active); in [13], 61.3 µM (active). For the same compound, the Potency result in test [14] was “inactive”.
For `O=C(Oc1ccccc1)c1ccccc1C(=O)Oc1ccccc1`, the Potency entry in test [1], in test [2], in test [3], in [4], in test [5] and in test [6] was “inactive” throughout. Besides, the Potency entry in test [7], in test [9], in test [10], in test [12] and in test [14] was “inactive” throughout.

Values taken from PubChem BioAssay (Tox21).
